# Experimental data from PMC7862700, “An all-to-all approach to the identification of sequence-specific readers for epigenetic DNA modifications on cytosine”.
# How the values were obtained:
# Experiment in all cases: DAPPL (digital affinity profiling via proximity ligation, sequencing); 10 mM Tris-HCl pH 7.5, 50 mM NaCl, 1 mM DTT, 4% glycerol, room temperature, 30 min; GST-TFs on glutathione beads, 16-mer random dsDNA library, 0.1% formaldehyde crosslink after washing; high values mean tight binding
# [1] = target: T1, FLI1 (Homo sapiens, UniProt Q01543 1-452); conditions: protein: recombinant; tags: N-terminal GST; dsDNA, one strand shown
# T1 sequence: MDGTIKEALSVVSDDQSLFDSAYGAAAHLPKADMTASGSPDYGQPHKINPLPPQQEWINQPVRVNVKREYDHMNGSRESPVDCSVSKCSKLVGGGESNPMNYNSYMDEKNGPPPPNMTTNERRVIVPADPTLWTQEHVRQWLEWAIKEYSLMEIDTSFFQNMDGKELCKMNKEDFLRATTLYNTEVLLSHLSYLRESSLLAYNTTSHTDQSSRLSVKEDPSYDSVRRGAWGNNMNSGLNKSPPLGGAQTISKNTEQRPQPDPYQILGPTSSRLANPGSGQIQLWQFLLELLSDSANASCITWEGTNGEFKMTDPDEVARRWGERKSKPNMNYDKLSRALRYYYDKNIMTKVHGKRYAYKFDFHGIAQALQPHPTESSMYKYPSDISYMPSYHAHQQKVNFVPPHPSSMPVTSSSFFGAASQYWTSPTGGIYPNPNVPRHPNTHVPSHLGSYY
# Summary of the method: (§1)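 Beads coated with glutathione captured GST-fused human transcription factors that had been expressed in yeast, and the factors were then given DNA barcodes and pooled with a tag-only sample. The pools were incubated with 200 nmole of a random double-stranded 16-mer DNA library in Tris/NaCl/DTT/glycerol buffer for 30 min at room temperature, washed, crosslinked with 0.1% formaldehyde and proximity-ligated with BsaI/T4 ligase at 37 °C for 1 h. PCR amplification and Illumina NextSeq500 sequencing came last. Binding signal is each hexamer's read frequency for a factor divided by its frequency for the tag-only sample.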
# [2] = target: T2, ELK1 (Homo sapiens, UniProt P19419 1-428); conditions: protein: recombinant; tags: N-terminal GST; dsDNA, one strand shown
# T2 sequence: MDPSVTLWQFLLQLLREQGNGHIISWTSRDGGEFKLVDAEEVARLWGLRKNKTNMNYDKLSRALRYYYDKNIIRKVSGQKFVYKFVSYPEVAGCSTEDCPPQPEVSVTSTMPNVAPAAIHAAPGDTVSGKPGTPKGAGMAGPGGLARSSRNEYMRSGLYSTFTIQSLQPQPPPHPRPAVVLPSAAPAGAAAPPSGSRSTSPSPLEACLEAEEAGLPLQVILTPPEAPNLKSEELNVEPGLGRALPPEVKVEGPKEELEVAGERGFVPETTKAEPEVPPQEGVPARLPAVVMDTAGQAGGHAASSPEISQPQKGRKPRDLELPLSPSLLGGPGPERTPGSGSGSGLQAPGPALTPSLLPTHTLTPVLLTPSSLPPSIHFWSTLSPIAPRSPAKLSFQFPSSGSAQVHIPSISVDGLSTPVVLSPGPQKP
# Summary of the method: as §1
# [3] = target: T3, GABPA (Homo sapiens, UniProt Q06546 1-454); conditions: protein: recombinant; tags: N-terminal GST; dsDNA, one strand shown
# T3 sequence: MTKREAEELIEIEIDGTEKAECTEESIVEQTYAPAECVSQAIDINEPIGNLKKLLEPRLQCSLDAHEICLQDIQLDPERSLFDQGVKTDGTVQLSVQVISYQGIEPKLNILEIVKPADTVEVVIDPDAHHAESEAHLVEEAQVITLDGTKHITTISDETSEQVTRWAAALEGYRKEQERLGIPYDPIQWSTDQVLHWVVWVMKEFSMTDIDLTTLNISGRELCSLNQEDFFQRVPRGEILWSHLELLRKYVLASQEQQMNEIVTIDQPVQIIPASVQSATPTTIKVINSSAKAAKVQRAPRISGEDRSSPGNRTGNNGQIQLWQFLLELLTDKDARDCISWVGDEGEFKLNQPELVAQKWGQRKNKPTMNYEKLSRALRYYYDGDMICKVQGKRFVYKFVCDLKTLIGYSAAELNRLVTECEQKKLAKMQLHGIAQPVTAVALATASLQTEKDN
# Summary of the method: as §1
# [4] = target: T4, ERG (Homo sapiens, UniProt P11308 1-479); conditions: protein: recombinant; tags: N-terminal GST; dsDNA, one strand shown
# T4 sequence: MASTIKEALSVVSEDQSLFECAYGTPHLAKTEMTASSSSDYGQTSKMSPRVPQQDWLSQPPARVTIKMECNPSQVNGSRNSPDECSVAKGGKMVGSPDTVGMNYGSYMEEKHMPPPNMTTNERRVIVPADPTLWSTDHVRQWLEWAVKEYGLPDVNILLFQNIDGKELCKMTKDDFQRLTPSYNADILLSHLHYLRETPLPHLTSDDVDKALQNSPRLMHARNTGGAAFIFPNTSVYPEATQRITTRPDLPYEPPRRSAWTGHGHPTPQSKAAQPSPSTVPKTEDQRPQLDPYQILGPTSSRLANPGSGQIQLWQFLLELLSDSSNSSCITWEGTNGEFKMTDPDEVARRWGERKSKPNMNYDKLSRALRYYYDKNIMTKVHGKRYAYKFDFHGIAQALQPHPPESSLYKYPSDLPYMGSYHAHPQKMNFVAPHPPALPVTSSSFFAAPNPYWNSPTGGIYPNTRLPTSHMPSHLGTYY
# Summary of the method: as §1
# [5] = target: ELF1 (Homo sapiens, UniProt P32519 1-619); conditions: protein: recombinant; tags: N-terminal GST; dsDNA, one strand shown
# Chain of ELF1 (P32519 whole entry): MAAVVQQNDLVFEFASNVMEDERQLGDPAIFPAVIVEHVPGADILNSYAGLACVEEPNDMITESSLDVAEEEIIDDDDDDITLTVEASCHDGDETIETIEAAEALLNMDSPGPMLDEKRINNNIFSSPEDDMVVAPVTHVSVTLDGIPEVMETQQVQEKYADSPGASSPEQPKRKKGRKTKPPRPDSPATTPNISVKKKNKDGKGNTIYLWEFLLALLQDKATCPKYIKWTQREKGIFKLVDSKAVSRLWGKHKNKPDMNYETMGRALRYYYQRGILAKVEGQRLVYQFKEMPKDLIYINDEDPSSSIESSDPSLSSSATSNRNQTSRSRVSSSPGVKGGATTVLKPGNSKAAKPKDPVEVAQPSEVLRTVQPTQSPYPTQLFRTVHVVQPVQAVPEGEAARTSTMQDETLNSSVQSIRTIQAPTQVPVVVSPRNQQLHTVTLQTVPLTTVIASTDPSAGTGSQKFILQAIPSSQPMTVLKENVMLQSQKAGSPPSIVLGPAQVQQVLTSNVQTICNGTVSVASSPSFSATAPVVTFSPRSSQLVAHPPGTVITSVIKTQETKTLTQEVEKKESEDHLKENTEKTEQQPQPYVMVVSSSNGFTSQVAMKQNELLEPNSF
# Summary of the method: as §1
# [6] = target: T5, EHF (Homo sapiens, UniProt Q9NZC4 1-300); conditions: protein: recombinant; tags: N-terminal GST; dsDNA, one strand shown
# T5 sequence: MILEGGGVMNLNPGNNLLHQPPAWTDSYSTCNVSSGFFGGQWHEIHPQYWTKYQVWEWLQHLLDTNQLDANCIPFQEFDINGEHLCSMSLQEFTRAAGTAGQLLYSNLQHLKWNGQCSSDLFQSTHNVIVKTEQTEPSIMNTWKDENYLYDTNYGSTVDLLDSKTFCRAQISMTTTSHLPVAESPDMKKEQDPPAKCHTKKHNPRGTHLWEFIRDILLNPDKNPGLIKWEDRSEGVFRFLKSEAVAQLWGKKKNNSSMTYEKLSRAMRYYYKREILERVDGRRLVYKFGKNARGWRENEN
# Summary of the method: as §1
# [7] = target: SPI1 (Homo sapiens, UniProt P17947 1-270); conditions: protein: recombinant; tags: N-terminal GST; dsDNA, one strand shown
# Summary of the method: as §1
# [8] = target: SPIB (Homo sapiens, UniProt Q01892 1-262); conditions: protein: recombinant; tags: N-terminal GST; dsDNA, one strand shown
# Chain of SPIB (Q01892 whole entry): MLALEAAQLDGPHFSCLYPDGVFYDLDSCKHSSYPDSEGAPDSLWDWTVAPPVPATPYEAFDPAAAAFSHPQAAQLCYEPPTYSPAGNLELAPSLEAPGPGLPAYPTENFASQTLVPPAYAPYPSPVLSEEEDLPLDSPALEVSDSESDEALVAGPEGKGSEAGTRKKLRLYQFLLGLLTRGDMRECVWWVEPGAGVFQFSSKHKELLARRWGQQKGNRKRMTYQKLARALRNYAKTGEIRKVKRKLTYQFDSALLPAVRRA
# Summary of the method: as §1
# [9] = target: T6, FEV (Homo sapiens, UniProt Q99581 1-238); conditions: protein: recombinant; tags: N-terminal GST; dsDNA, one strand shown
# T6 sequence: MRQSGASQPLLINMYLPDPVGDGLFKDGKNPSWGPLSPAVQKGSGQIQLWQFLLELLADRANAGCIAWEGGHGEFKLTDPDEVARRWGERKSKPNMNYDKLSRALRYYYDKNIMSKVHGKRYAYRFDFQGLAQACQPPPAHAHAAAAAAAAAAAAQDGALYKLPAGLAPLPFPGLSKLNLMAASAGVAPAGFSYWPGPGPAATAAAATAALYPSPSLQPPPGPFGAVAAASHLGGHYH
# Summary of the method: as §1
# [10] = target: ETV5 (Homo sapiens, UniProt P41161 1-510); conditions: protein: recombinant; tags: N-terminal GST; dsDNA, one strand shown
# Chain of ETV5 (P41161 whole entry): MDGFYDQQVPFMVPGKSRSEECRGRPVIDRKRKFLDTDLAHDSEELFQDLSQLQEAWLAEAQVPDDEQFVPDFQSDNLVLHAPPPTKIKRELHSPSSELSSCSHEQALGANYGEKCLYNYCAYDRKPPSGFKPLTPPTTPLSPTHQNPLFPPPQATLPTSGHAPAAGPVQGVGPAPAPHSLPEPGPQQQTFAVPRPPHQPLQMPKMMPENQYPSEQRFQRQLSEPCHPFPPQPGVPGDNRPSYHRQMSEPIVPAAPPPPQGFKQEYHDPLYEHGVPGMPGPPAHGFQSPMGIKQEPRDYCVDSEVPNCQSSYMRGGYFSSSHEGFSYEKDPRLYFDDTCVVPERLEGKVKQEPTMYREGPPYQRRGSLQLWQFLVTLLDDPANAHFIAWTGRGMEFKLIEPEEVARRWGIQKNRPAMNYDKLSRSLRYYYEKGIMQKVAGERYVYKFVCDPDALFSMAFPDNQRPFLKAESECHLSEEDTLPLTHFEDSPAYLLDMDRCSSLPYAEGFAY
# Summary of the method: as §1
# [11] = target: HSF1 (Homo sapiens, UniProt Q00613 1-529); conditions: protein: recombinant; tags: N-terminal GST; chain copies: 3; dsDNA, one strand shown
# Chain of HSF1 (Q00613 whole entry): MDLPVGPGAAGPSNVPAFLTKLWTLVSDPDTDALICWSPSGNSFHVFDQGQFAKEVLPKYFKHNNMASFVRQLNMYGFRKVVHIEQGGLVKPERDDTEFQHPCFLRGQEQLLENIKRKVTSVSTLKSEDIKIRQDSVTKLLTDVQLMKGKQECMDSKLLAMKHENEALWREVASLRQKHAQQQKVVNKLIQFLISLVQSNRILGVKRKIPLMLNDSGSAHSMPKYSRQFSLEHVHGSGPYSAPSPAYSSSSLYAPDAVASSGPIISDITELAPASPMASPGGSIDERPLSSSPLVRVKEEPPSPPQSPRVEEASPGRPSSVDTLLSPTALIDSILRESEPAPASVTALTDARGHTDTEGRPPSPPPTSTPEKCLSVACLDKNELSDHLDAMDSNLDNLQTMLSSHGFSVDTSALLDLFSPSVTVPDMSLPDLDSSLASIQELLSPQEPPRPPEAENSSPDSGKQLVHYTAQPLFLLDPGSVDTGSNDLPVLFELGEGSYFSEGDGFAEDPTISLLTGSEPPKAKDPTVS
# Summary of the method: as §1
# [12] = target: T7, SPIC (Homo sapiens, UniProt Q8N5J4 1-248); conditions: protein: recombinant; tags: N-terminal GST; dsDNA, one strand shown
# T7 sequence: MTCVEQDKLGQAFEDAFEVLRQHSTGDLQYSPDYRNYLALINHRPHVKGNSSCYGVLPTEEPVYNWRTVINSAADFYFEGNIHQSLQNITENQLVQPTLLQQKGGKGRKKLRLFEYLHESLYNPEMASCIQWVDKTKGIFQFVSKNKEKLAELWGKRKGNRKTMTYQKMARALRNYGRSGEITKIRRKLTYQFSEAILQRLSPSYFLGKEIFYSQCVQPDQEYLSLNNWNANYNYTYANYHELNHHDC
# Summary of the method: as §1
# [13] = target: ELF4 (Homo sapiens, UniProt Q99607 1-663); conditions: protein: recombinant; tags: N-terminal GST; dsDNA, one strand shown
# Chain of ELF4 (Q99607 whole entry): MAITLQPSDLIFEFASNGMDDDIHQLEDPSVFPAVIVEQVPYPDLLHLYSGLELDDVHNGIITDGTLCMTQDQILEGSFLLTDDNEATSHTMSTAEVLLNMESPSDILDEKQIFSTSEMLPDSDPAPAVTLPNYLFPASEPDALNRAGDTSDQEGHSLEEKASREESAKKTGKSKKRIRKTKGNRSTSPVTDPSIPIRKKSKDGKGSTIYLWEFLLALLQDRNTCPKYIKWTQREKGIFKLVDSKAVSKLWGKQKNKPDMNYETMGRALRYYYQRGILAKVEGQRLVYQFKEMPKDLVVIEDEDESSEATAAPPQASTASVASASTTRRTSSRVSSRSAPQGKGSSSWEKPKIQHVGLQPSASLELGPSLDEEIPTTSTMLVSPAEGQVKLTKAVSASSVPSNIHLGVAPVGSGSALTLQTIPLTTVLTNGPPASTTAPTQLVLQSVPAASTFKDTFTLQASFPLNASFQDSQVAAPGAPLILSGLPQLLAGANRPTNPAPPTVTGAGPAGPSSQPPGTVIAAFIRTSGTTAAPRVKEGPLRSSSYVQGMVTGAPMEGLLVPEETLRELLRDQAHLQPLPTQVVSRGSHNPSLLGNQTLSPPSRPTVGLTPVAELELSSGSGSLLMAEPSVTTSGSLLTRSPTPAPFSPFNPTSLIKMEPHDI
# Summary of the method: as §1
# [14] = target: T8, ELK4 (Homo sapiens, UniProt P28324-2 1-405); conditions: protein: recombinant; tags: N-terminal GST; dsDNA, one strand shown
# T8 sequence: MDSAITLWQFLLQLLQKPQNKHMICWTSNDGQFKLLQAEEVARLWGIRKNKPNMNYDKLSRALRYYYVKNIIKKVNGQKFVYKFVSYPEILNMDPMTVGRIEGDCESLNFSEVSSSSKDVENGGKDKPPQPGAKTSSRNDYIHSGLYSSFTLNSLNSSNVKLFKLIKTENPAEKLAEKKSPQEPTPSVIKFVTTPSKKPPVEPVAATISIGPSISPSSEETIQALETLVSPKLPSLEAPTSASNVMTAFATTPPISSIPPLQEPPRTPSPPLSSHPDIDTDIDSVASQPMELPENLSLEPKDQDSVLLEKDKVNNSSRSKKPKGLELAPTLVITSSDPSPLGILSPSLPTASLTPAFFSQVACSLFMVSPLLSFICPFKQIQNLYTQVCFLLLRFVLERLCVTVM
# Summary of the method: as §1
# [15] = target: T9, ETV2 (Homo sapiens, UniProt O00321 1-342); conditions: protein: recombinant; tags: N-terminal GST; dsDNA, one strand shown
# T9 sequence: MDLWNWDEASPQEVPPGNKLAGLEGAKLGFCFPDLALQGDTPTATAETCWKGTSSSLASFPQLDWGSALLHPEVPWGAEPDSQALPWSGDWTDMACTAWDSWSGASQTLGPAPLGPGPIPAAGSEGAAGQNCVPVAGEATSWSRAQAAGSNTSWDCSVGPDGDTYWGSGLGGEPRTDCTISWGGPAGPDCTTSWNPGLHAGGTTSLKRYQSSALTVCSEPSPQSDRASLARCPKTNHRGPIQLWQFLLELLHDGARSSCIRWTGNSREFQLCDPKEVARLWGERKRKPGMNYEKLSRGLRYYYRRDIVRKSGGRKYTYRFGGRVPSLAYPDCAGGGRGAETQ
# Summary of the method: as §1
# [16] = target: T10, ELF3 (Homo sapiens, UniProt P78545 1-371); conditions: protein: recombinant; tags: N-terminal GST; dsDNA, one strand shown
# T10 sequence: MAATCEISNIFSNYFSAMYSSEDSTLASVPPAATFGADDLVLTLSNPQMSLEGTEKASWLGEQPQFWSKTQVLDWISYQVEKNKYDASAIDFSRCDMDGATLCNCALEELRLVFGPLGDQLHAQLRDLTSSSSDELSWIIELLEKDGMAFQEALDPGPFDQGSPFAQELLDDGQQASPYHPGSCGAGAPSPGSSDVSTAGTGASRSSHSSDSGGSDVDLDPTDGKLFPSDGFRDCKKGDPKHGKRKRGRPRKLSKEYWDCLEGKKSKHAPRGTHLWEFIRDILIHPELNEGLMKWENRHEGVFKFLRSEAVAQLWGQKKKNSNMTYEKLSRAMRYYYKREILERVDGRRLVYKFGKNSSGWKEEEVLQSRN
# Summary of the method: as §1
# [17] = target: CRX (Homo sapiens, UniProt O43186 1-299); conditions: protein: recombinant; tags: N-terminal GST; dsDNA, one strand shown
# Chain of CRX (O43186 whole entry): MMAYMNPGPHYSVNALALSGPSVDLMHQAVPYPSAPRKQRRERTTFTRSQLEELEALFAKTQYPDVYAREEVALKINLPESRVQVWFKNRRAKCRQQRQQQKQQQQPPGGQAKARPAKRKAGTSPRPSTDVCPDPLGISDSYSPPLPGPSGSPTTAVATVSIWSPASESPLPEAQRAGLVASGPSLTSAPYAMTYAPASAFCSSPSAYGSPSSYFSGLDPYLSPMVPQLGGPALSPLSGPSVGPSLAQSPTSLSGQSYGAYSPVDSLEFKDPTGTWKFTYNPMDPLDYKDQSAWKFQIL
# Summary of the method: as §1
# [18] = target: ETV1 (Homo sapiens, UniProt P50549 1-477); conditions: protein: recombinant; tags: N-terminal GST; dsDNA, one strand shown
# Chain of ETV1 (P50549 whole entry): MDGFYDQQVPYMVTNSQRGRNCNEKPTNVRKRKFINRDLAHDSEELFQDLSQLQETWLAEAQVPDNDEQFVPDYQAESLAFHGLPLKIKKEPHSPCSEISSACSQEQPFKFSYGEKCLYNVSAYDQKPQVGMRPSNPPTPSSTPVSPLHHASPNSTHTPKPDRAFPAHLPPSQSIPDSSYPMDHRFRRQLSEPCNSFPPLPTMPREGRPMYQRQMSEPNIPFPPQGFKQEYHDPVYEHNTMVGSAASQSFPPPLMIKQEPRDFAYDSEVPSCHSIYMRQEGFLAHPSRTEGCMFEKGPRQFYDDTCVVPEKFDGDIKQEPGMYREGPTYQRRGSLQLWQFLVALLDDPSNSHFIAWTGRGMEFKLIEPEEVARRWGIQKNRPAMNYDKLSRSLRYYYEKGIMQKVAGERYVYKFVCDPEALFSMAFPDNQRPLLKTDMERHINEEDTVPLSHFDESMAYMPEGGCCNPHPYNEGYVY
# Summary of the method: as §1
sequence,measurement,setting,value
AGGCTC,binding signal,[1],"1.04 fold enrichment (6-mer frequency, TF over GST control)"
same,binding signal,[2],"1.03 fold enrichment (6-mer frequency, TF over GST control)"
same,binding signal,[3],"1.12 fold enrichment (6-mer frequency, TF over GST control)"
same,binding signal,[4],"1.06 fold enrichment (6-mer frequency, TF over GST control)"
same,binding signal,[5],"1.12 fold enrichment (6-mer frequency, TF over GST control)"
same,binding signal,[6],"1.08 fold enrichment (6-mer frequency, TF over GST control)"
same,binding signal,[7],"1.02 fold enrichment (6-mer frequency, TF over GST control)"
same,binding signal,[8],"1.03 fold enrichment (6-mer frequency, TF over GST control)"
same,binding signal,[9],"1.06 fold enrichment (6-mer frequency, TF over GST control)"
same,binding signal,[10],"1.02 fold enrichment (6-mer frequency, TF over GST control)"
same,binding signal,[11],"1.14 fold enrichment (6-mer frequency, TF over GST control)"
same,binding signal,[12],"1.15 fold enrichment (6-mer frequency, TF over GST control)"
same,binding signal,[13],"1.07 fold enrichment (6-mer frequency, TF over GST control)"
same,binding signal,[14],"1.06 fold enrichment (6-mer frequency, TF over GST control)"
same,binding signal,[15],"1.01 fold enrichment (6-mer frequency, TF over GST control)"
same,binding signal,[16],"1.02 fold enrichment (6-mer frequency, TF over GST control)"
same,binding signal,[17],"1.29 fold enrichment (6-mer frequency, TF over GST control)"
same,binding signal,[18],"1.06 fold enrichment (6-mer frequency, TF over GST control)"
